# About 2,200 (0.71%) of roughly 310,000 compounds showed an effect of 50% or more. Effects have a minus sign here. The sample as a whole holds a higher share of strong results than the screen did.
# Molecular target: human ether-à-go-go-related gene (hERG) potassium channel (human, UniProt Q12809)
# Experiment: primary screen, population patch clamp on CHO cells stably expressing hERG; higher = less effect of the substance
# Sequence of human ether-à-go-go-related gene (hERG) potassium channel (Q12809 whole entry, looked up): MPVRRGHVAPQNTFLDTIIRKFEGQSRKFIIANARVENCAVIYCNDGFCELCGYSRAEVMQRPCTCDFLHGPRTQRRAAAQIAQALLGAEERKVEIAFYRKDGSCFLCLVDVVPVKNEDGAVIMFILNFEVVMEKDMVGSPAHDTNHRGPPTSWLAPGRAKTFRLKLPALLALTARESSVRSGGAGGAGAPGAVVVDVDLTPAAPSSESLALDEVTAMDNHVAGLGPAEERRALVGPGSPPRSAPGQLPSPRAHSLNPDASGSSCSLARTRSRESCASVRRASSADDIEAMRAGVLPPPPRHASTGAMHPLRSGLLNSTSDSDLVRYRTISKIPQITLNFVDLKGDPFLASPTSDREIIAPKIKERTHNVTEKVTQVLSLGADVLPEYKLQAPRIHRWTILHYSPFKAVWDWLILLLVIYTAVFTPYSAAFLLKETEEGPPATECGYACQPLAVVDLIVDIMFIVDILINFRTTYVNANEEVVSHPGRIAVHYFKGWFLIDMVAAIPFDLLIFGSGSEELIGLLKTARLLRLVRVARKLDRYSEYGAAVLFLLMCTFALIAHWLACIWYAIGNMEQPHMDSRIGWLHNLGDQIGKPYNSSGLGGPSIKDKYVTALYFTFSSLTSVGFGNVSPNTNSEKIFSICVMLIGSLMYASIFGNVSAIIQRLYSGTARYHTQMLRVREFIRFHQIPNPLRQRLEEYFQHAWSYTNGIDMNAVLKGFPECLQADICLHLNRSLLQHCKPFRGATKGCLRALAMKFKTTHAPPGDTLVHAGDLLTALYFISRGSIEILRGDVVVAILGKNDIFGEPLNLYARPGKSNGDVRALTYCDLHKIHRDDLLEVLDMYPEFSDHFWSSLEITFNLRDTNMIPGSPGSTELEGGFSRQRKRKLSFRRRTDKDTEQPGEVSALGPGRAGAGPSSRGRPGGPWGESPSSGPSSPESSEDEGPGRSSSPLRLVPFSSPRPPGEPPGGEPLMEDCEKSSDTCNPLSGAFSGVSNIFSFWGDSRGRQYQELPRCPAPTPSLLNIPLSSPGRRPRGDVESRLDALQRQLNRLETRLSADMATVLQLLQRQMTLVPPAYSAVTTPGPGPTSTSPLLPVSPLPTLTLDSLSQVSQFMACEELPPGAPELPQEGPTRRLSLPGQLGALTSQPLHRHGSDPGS
row,SMILES,"hERG current change (%, negative = inhibition) at 1uM"
1,Cn1c(SCC(=O)NC2CCS(=O)(=O)C2)nnc1-c1ccco1 (stereo not drawn),10.3%
2,O=C1c2ccccc2C(=O)N1CCSc1nnc(-c2ccco2)n1Cc1ccccc1,-51.1%
3,O=C(CSc1nnc(CNC(=O)c2ccc(F)cc2)o1)Nc1nccs1,13.2%
4,CC1CCN(CCCCOc2ccc(C(=O)c3ccccc3)cc2)CC1.O=C(O)C(=O)O,-72.4%
5,N#Cc1ccc(N2CCOCC2)nc1,1.37%
6,O=C(NCC1CCCCC1)c1ccc([N+](=O)[O-])cc1,8.06%
7,O=C(C1CC(=O)N(c2ccc(F)cc2)C1)N1CCN(c2ccc(F)cc2)CC1 (stereo not drawn),-71.1%
8,Cc1ccc2c(c1)NC(=O)C(CC(=O)NCCCN1CCc3ccccc3C1)O2 (stereo not drawn),-58.5%
9,OC(COC(c1ccc(F)cc1)c1ccc(F)cc1)CN1CCc2ccccc2C1 (stereo not drawn),-9.74%
10,O=C(CCN1C(=O)C2C3CCC(C3)C2C1=O)Nc1cccc(Cl)c1 (stereo not drawn),4.67%
11,O=C(O)c1ccc(S(=O)(=O)NCc2ccc3c(c2)OCO3)cc1,11.3%
12,O=C(NCCN1CCN(c2ccccc2)CC1)c1cccn2c(=O)c3ccccc3nc12,-10.8%
13,Cc1ccc(Cn2c(SCCN3CCCCC3)nc3c2c(=O)[nH]c(=O)n3C)cc1,-77.5%
14,O=C(c1ccc(-n2cccc2)cc1)N1CCOCC1,7.49%
15,CCN1CCc2c(sc(NC(=S)NC(=O)c3ccco3)c2C(N)=O)C1,15.8%
16,CCCCCCCCCCOC(=O)Cn1c(COc2ccc(Cl)cc2)[n+](C)c2ccccc21.[Cl-],-79.1%
17,COc1ccc(CCC(=O)Nc2nc3ccccc3[nH]2)cc1,5.78%
18,CCCN(CCC)CCCNC(=S)Nc1ccc2nc(N3CCCC3)cc(C)c2c1,-14.5%
19,Cl.N=c1n(CCN2CCCCC2)c2ccccc2n1CC(O)c1ccco1 (stereo not drawn),-4.15%
20,COc1cccc(CN2C(=NC(=O)C3CC3)SC3CS(=O)(=O)CC32)c1 (stereo not drawn),14.8%

row,SMILES,"hERG current change (%, negative = inhibition) at 1uM"
1,COc1ccccc1C(=O)Nc1ccnn1C1CCN(CCCC2CCCC2)CC1,-93.2%
2,COc1ccc(CCNC(=O)c2cc3c(=O)n4ccccc4nc3n(CCCN3CCOCC3)c2=N)cc1,-88.9%
3,CCOC(=O)c1ccccc1NC(=O)[C@@H]1CCCN1C(=O)OC(C)(C)C,3.14%
4,COc1cc(N/C(N)=N/c2nc(C)cc(C)n2)c(OC)cc1Cl,-17.2%
5,Cc1ccc(-c2cc(C(=O)N3CCN(C(=O)c4ccco4)CC3)[nH]n2)cc1C,14.4%
6,Clc1ccc2c(N3CCNCC3)ccnc2c1,-15.4%
7,CC(C)OCCCNC(=O)COc1ccc2oc3c(c2c1)CCCC3,11.1%
8,COc1ccccc1Nc1nc(N)nc(CN2CCCCC2)n1,-4.26%
9,O=C(OCC(=O)N1CCN(C(=O)c2ccco2)CC1)c1cncc(Br)c1,6.76%
10,CC(Oc1ccccc1)C(=O)NC1CCN(Cc2ccccc2)CC1 (stereo not drawn),-5.84%
11,Cc1ccc(-c2cn(-c3ccc(OC(F)F)cc3)c3[n+]2CCCCC3)cc1.[Br-],-13.3%
12,O=C(CCCSc1nc2ccccc2[nH]1)N1CCN(c2ccc([N+](=O)[O-])cc2)CC1,-86.9%
13,Cc1nc2ccccc2c(=O)n1NC(=O)/C=C/c1ccccc1Cl,-51.1%
14,Cc1cc(Nc2cccc([N+](=O)[O-])c2)c2cccc(C)c2n1.Cl,-73.5%
15,CNc1nnc(SCC(=O)N2c3ccccc3NC(=O)CC2C)s1 (stereo not drawn),6.91%
16,O=C(Nc1ccnn1C1CCN(CCCc2ccccc2)CC1)c1ccccc1,-70.9%
17,OC(c1ccccc1)(c1ccc(Cl)cc1)C1CN2CCC1CC2 (stereo not drawn),-11.9%
18,CCOC(=O)C1=C(Cn2cnc3ccccc32)NC(=O)NC1c1cc(C)ccc1C (stereo not drawn),12.2%
19,CC(=O)Nc1ccc(S(=O)(=O)Nc2ccc(S(=O)(=O)Nc3ncccn3)cc2)cc1,8.81%
20,COc1ccc2c(CN3CC=C(c4ccccc4)CC3)cc(=O)oc2c1,13.1%

row,SMILES,"hERG current change (%, negative = inhibition) at 1uM"
1,CC(C)(C)CN1CCC(n2nccc2NC(=O)c2ccccc2Cl)CC1,4.68%
2,CCOC(=O)c1c(N)sc2c1CCCC2,15.1%
3,CC(NC(=O)C(C)N1C(=O)c2cccc([N+](=O)[O-])c2C1=O)c1ccccc1 (stereo not drawn),14.9%
4,O=C(Nc1c(C(=O)N2CCOCC2)oc2ccccc12)c1cccc([N+](=O)[O-])c1,11.4%
5,O=S(=O)(Nc1cc(Sc2cccc3cccnc23)c(O)c2ccccc12)c1ccc(F)cc1,13.4%
6,C/C=C1\COC(C(=O)NCc2ccncc2)(C(F)(F)F)C=C1C=C1CCCCC1 (stereo not drawn),12.8%
7,Cc1ccc(C2(C)NC(=O)N(CC(=O)Nc3cc(S(=O)(=O)N4CCOCC4)ccc3C)C2=O)cc1 (stereo not drawn),-9.42%
8,C1CNCCN1.COc1cc(C(O)CO)ccc1O (stereo not drawn),10%
9,CCN(CC)S(=O)(=O)c1ccc(NC(=O)COC(=O)c2c[nH]c(=O)[nH]c2=O)cc1,11.1%
10,Cc1ccc2c(CN3CC(C)CC(C)C3)cc(=O)oc2c1C (stereo not drawn),9.29%
11,Br.O=C(CN1C2=NCCCN2c2ccccc21)c1cccc(Br)c1,-28.6%
12,CCN(CC)CCN1C(=O)c2ccccc2NC1c1ccc(C)cc1 (stereo not drawn),-48.3%
13,CCN(CC(=O)Nc1c(C(=O)OC)[nH]c2ccccc12)c1ccc2c(c1)OCO2,12.1%
14,COc1ccc(C2C(C(=O)Nc3ccccc3OC)=C(C)Nc3nnnn32)c(OC)c1 (stereo not drawn),7.88%
15,COc1ccc(N(C(=O)Cc2cccs2)C(C(=O)NC2CCCCC2)c2cccn2C)cc1 (stereo not drawn),9.18%
16,CC(C)c1ccc(C(=O)NCCCN2CCOCC2)cc1,2.78%
17,CN1CCN(CC(=O)Nc2cccc([N+](=O)[O-])c2)CC1,5.95%
18,CCOC(=O)c1sc(-c2ccccc2)nc1C,9.24%
19,N=c1c2c(-c3ccccc3)c(-c3ccccc3)oc2ncn1CCCN1CCOCC1,-84.5%
20,COc1ccc(C)cc1S(=O)(=O)N(C)CC(=O)N1CCC(C(N)=O)CC1,9.99%

# Reference: article PMC4336329 (PLoS ONE, 2015)
